# Compound activity as filed in PubChem BioAssay.
# Hits are enriched below; roughly 2.1% of the tested compounds scored in any of these assays.
# PABP1 MLLE inh: inhibitors of microRNA-mediated deadenylation, human PABP1 MLLE binding; actives 0.36% (n = 360,000); inhibition, % at 20 µM; GST-MLLE / FITC-PAM2 fluorescence polarization; in the data active means inhibition above about 35%, passing the limit was not always enough;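 further: plate controls were DMSO wells with GST-MLLE for no effect and wells lacking GST-MLLE protein for full effect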
# PABP FP inh: blocks human PABP binding to poly(A) RNA | inhibition, % at 35 µM | actives 1% (n = 290,000) | fluorescence polarization | AID 2014 | P11940;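 further: calls also rest on retests at 20 µM and on dose response follow-up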
# NRP1-CendR mod: alters CendR peptide binding to human NRP-1 | AID 602438 | FAM-RPARPAR peptide binding to NRP-1, fluorescence polarization | inhibition, % at 25 µM | O14786 | actives 0.85% (n = 360,000);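 active means inhibition or corrected inhibition above about 18%, plus a signal ratio from 0.5 to 1.5, limit read from the data, passing the limit was not always enough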
# Target sequence (O14786 whole entry, looked up): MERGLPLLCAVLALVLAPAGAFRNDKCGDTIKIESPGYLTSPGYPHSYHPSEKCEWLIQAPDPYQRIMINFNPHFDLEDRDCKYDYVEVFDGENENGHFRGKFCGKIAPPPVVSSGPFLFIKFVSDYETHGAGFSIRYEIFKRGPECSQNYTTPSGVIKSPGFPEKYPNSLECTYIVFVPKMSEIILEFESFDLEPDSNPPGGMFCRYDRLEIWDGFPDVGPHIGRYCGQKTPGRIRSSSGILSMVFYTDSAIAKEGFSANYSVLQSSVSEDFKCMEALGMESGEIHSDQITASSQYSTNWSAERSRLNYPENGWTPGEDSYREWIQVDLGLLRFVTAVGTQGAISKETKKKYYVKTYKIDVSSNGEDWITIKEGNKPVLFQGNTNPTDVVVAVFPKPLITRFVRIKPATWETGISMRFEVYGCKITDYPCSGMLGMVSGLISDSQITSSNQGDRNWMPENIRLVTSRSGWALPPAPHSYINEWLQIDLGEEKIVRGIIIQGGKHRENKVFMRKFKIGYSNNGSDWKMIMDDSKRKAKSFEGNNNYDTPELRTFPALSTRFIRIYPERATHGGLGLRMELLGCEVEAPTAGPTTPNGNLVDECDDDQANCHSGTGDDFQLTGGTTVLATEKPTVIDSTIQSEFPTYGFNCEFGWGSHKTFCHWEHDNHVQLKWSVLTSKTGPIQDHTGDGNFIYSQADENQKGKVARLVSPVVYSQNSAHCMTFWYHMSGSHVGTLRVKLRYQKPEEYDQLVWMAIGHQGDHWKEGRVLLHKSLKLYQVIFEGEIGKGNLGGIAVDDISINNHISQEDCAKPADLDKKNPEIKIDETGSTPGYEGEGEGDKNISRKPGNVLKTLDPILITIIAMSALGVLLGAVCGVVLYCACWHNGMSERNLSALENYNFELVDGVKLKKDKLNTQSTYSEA
# eIF4H FP inh: inhibitors of RNA binding by human eIF4H. AID 2012. inhibition, % at 35 µM. actives 0.94% (n = 290,000). eIF4H fluorescence polarization binding assay;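 further: calls also rest on retests at 20 µM and on dose response follow-up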
# Numbers without * were called inactive; ? = inconclusive; . = not tested or not shown; + = active, no number. Unless noted, how the calls were made is not given here.
SMILES,PABP1 MLLE inh,PABP FP inh,NRP1-CendR mod,eIF4H FP inh
O=C1c2ccccc2C(=O)N1CC1=CCS(=O)(=O)C1,39*,-3,-2,-7
CC1(c2ccc3noc(-c4ccccc4)c3c2)OCCO1,-7,15,-4,-2
COc1ccc(C[C@H]2CN3C(=NC[C@H]3C)N2CCNC(=O)c2ccc(C)c(Br)c2)cc1,7,-5,7,6
COc1ccc(C(=O)COc2ccc(C)cc2NC(C)=O)cc1,-10,-4,7,-9
O=C(C1CCCO1)N1CCc2ccccc21 (stereo not drawn),11,-2,56*,-7
CCCCN(C=O)c1c(CC)nc2ccc(C(=O)N(C)Cc3ccco3)cn12,0,.,-2,.
O=C(CCCc1nc(-c2ccc(Cl)cc2)no1)NC1CCCCC1,4,7,4,-6
Cc1ccc(NC(=S)NCCN(C2CCCCC2)C2CCCC2)cc1C,2,51*,-18,+
COc1ccc(NC(=O)C2CCC(N3C(=O)C4C5C=CC(C5)C4C3=O)CC2)cc1 (stereo not drawn),0,-8,6,-4
Cc1cc(=O)[nH]c(SCC(=O)N2CCCC2)n1,9,.,4,.
O=C(O)C1C2CCC(O2)C1C(=O)Nc1cccc(Cl)c1 (stereo not drawn),-6,-1,-3,-2
Cc1csc(NC(=O)CCCNC(=O)c2ccc(Cl)cc2)n1,4,.,6,.
O=C(O)CS(=O)(=O)c1ccc(C(F)(F)F)cn1,1,2,36*,-4
COCCn1c(SCC(=O)c2ccc(F)cc2)nnc1C(C)C,21,1,24*,1
COc1ccc(NC(=O)Nc2ccc([N+](=O)[O-])cc2)cn1,58*,51*,24,82*
Cc1onc(-c2ccccc2)c1C(=O)N1CCCC1,-8,6,21*,-4
CCNC(=S)N/N=C/c1cn(Cc2ccc(F)cc2)c2ccccc12,8,8.9*,1,82*
O=C(O)c1cccc(Nc2c([N+](=O)[O-])c(=O)oc3ccccc23)c1,6,-1,-12,-5
COc1ccc(CCC(=O)N2CCCC(Nc3ccc(OC)cc3)C2)cc1 (stereo not drawn),15,-20,-49,-14
CC(CCc1ccccc1)NC(=O)C1CCC1 (stereo not drawn),-11,.,2,.
O=C(C[C@H]1C(=O)N(Cc2ccccc2)C[C@@H]1Cc1ccccc1)Nc1ccc(Br)cc1,3,.,2,.
CNC(=S)N/N=C/c1ccc(-c2ccc(C(=O)O)cc2)o1,9,21*,-15,54*
O=C(CS(=O)(=O)c1ccc(Cl)cc1)N1CCN(c2ccccc2)CC1,-6,.,4,.
CCn1c(NN)nc2sc3c(c2c1=O)CCC3,-52,30*,-27,52*
Cn1nnnc1SCc1nnc(-c2ccc(F)cc2)o1,-7,-2,25*,-11
SMILES,PABP1 MLLE inh,PABP FP inh,NRP1-CendR mod,eIF4H FP inh
C=C(C)C(=O)Nc1cccc(C2=NOC3(C2)C[C@H](C(N)=O)N(C(=O)CC)C3)c1 (stereo partly drawn),10,27,-43,92*
C=CCNC(=O)c1cnn(-c2ccccc2)c1-c1ccccc1,-8,-7,26*,1
Cc1nnc(N2C(=O)c3oc4ccccc4c(=O)c3C2c2ccco2)s1 (stereo not drawn),48*,10,-5,22
CC(=O)Nc1ccc2nc(SCC(=O)NCCOc3ccccc3)sc2c1,0,-7,4,3
COCCn1c(C)cc(C(=O)CSc2nc3ccccc3c(=O)[nH]2)c1C,19,17,-17,11
CN1CCN(C2=C(Cl)C(=O)c3ccccc3C2=O)CC1,30,.,36*,.
COC(=O)CCC(=O)OC1(C)C(=O)C=C2C=C3CCCN3C=C2C1=O (stereo not drawn),-7,60*,41*,107*
CC(=O)Nc1cc(-c2ccccc2Cl)cn2c(-c3ccc(S(C)(=O)=O)cc3)cnc12,-27,.,-1,.
CC(C)NC(=O)c1c(CSc2ccccc2)noc1C(=O)NCc1ccccc1,1,-2,32*,-11
COc1ccccc1NC(=O)/C=C/c1ccc(OC)c(S(=O)(=O)N2CCOCC2)c1,-22,-3,-4,-5
CCC(=O)NC(=S)Nc1ccc(S(=O)(=O)NC(C)=O)cc1,-5,-4,25*,-8
O=C(CCS(=O)(=O)c1ccc(Br)cc1)NC1CCCCCC1,-7,10,20,64*
C#CCOCCOCCOCCNc1nc(N2CCN(C(=O)CCCCCCCCCCNC(=O)[C@H]([C@@H](C)CC)n3cc(CCCCN=C(N)N)nn3)CC2)nc(N2CCN(C(=O)CCCCCCCCCCNC(=O)[C@H](CO)n3cc(CCCCCN)nn3)CC2)n1,-10,.,28*,.
CC1CCCCC1NC(=O)CN1C(=O)NC(C)(c2ccc(OC(F)F)cc2)C1=O (stereo not drawn),-15,-2,4,1
CC[C@]12CCCN3CCc4c(n(c5ccccc45)[C@](O)(C(=O)OC)C1)[C@@H]32,-17,.,-7,.
N#CC1=C(N)NC(=S)C(C(N)=O)C1c1ccc([N+](=O)[O-])cc1 (stereo not drawn),39*,2,4,8
CCOC(=O)c1sc(NC(=S)NC(=O)c2ccco2)nc1C,41*,-6,-18,4
Cc1ccccc1N1CCN(Cc2ccc(Br)o2)CC1,8,8,7,12
Cc1cc2oc(=O)cc(CN(C)Cc3ccccc3)c2cc1C,1,.,0,.
NC(=O)c1ncn([C@@H]2O[C@H](CNS(=O)(=O)c3cc4ccccc4s3)[C@@H](O)[C@H]2O)n1,3,.,2,.
NC(=O)c1sc2nc3c(c(-c4ccco4)c2c1N)CCC3,16,83*,-12,97*
O=C(/C=C/c1ccco1)Nc1ccccc1C(=O)O,16,67*,-70,95
Cc1ccc(NC(=O)CN(C)CC(=O)Nc2ccccc2C#N)cc1,15,60,-13,+
CN(C)C(=O)c1ccc(NC(=O)COc2cccc3c2OC(C)(C)C3)cc1,6,.,0,.
COc1ccc(C2(c3ccc(OC)cc3)NC(=O)NC2=O)cc1,2,2,-2,-3
SMILES,PABP1 MLLE inh,PABP FP inh,NRP1-CendR mod,eIF4H FP inh
O=c1c2ccccc2nc2n1C(CBr)CS2 (stereo not drawn),24,6,-1,-7
Cc1cccc(NC(=S)N/N=C/c2ccc(Cl)c([N+](=O)[O-])c2)c1,-4,-2,27*,-5
O=c1cc(CSc2n[nH]c(-c3ccncc3)n2)nc2sccn12,-3,33,24*,63*
CC(C)c1nc2c([nH]1)c(=O)n(C)c(=O)n2C,1,5,5,54*
Cc1ccccc1Oc1ccc2c(c1)[C@@H]1C[C@H](N(C)C(=O)Nc3cc(Cl)cc(Cl)c3)[C@H]([C@H](C)O)C(=O)N1CC2,-4,.,35*,.
C=CCn1c(SCc2cc(=O)n3ccsc3n2)nnc1C1CCCCC1,-32,26*,4,73*
Cc1ccc(S(=O)(=O)/N=C2/NC(=O)/C(=C\c3ccccc3)S2)cc1,12,.,-49,.
Cc1nc2ccccc2cc1C(=O)N/N=C/c1ccco1,-4,-18,-6,87*
CCOc1cc(C2C3=C(CC(C)(C)CC3=O)OC3=C2C(=O)CC(C)(C)C3)cc([N+](=O)[O-])c1O,13,3,1,-5
COc1ccc2c(c1)c(C(O)CN1CCN(Cc3ccc4c(c3)OCO4)CC1)c(C)n2C (stereo not drawn),0,17,9,10
